HCMV inh = blocks human cytomegalovirus replication. AID 1259415. activity change, negative = inhibition, % at 57.5 µM. HFF cells, HCMV-luciferase reporter, 72 h; active compounds read low. actives 4.5% (n = 410,000); in the data active = activity change below about -60%; inconclusive = no clear call, values can overlap the other calls; inactive = above about -39%
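Inhibition of viral replication was scored as loss of reporter luminescence in HFFs infected with HCMV-luciferase (MOI 1 PFU/cell) for 72 h; compounds tested at 2 doses, normalized to buffer and Salinomycin controls.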
Vaccinia Venus = vaccinia inhibition (Venus reporter); Vaccinia virus Venus reporter expression, fluorescence; Potency, µM (highest dose often 36.5 µM), inactives show at the top dose activity change, negative = inhibition, actives largely listed as inhibitors; actives 0.46% (n = 330,000); AID 720580; calls by dose curve; tested in A549 cells; also: potency is read from the fitted curve at half-maximal effect; nearly all actives have a fitted effect of over 30% in size
Marburg entry inh = inhibitors of Marburg virus binding or cell entry; actives 1.8% (n = 300,000); Marburg virus pseudotyped entry inhibition, cell reporter; AID 540276; Potency, µM (titrated, usually from 37.8 µM), inactives show at the highest dose activity change, negative = inhibition, most hits filed as inhibitors; calls by dose curve; tested in HEK293 cells; also: potency is read from the fitted curve at half-maximal effect
HCV inh = inhibitors of hepatitis C virus infection; Huh7.5.1 HCVcc-Cre infection, luciferase reporter, 44 h; Potency, µM (titrated, usually from 41.8 µM), inactives show top-dose activity change, negative = inhibition, most hits filed as inhibitors; actives 3.4% (n = 340,000); AID 651820; active = well fitted inhibition curve with a large enough effect; inconclusive = small, poorly fitted or top-dose-only effect, or another doubt; inactive = no such curve, though single readings can be large or run the other way; also: potency is read from the fitted curve at half-maximal effect
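Cells seeded at 1,000/well and cultured 4 h, then compounds added followed by HCVcc-Cre virus (~0.5 moi). After 44 h further culture, luciferase substrate was added, plates held 15 min at room temperature, and luminescence read for 15 sec.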
Vaccinia mCherry = inhibitors of vaccinia virus infection (mCherry reporter signal); Vaccinia virus mCherry reporter infection, fluorescence; Potency, µM (titrated, usually from 36.5 µM), inactives show top-dose activity change, negative = inhibition, hits mostly inhibitors; actives 0.63% (n = 310,000); calls by dose curve; tested in A549 cells; also: potency is read from the fitted curve at half-maximal effect; nearly all actives have a fitted effect of over 35% in size
LASV entry inh = blocks Lassa virus binding to or entry into cells. Lassa virus pseudotype entry inhibition, cell reporter. Potency, µM (top dose mostly 37.9 µM), inactives show at the highest dose activity change, negative = inhibition, actives largely listed as inhibitors. actives 1.2% (n = 300,000). AID 540256; calls by dose curve; tested in HEK293 cells; also: potency is read from the fitted curve at half-maximal effect; nearly all actives have a fitted effect of over 50% in size
Numbers without * were called inactive; i = inactive; ? = inconclusive; nt = no result shown; + = active, no number; [ ] = remark or other dose. A selection: hits, their analogues and other compounds. The true share with any hit is near 7.8%. % is scaled to controls: 0 for no effect and ±100 for the full control effect.

SMILES	HCMV inh	Vaccinia Venus	Marburg entry inh	HCV inh	Vaccinia mCherry	LASV entry inh
Brc1ccc(-c2nnc(Cc3ccccc3)o2)cc1	32.8	nt	nt	-19.4%	nt	nt
Cc1cc(C(=O)N/N=C/c2ccc([N+](=O)[O-])o2)c(C)o1	-60.7*	nt	nt	?	nt	nt
N#CC(C#N)c1ccnc2ccccc12	-78.1*	-16.7%	nt	nt	-8.8%	nt
CSc1ccc(CCNC(=O)Cn2ncc3c(=O)oc4ccccc4c32)cc1	-4.9	-2.2%	2.9%[46.1 µM]	nt	-11.9%	12.7%[46.1 µM]
CCOc1ccc(Cl)cc1CNCCCSc1nnnn1C	-11.3	-2.2%	-21.6%[46.1 µM]	nt	-8.4%	-9.5%[46.1 µM]
CN(C)c1ccc(/C=C/c2cccc3ccccc23)cc1	nt	6.7%	nt	nt	-11.1%	nt
COc1ccc(CN2[C@@H](CC(=O)O)c3ccc(/C=C/C(=O)O)cc3S2(=O)=O)cc1	nt	-15.8%	nt	nt	i	nt
COc1ccc(-n2c(CNC(=O)c3ccc(OC)cc3OC)nnc2SC)cc1	nt	-1.2%	nt	nt	-7.0%	nt
COc1ccc(NC(=O)c2oc3ccccc3c2NC(=O)c2cc(OC)c(OC)c(OC)c2)cc1	-21.5	-9.2%	?	nt	-20.4%	?
CC(=O)c1ccc(Nc2ccc3cc(S(=O)(=O)N4CCCC4)ccc3n2)cc1	-11.3	-19.2%	nt	nt	-21.9%	-7.1%[46.1 µM]
CCc1ccc(NC(=O)C2CCN(S(=O)(=O)c3cnc[nH]3)CC2)cc1	+	nt	nt	3.4%	nt	nt
COc1ccc2cc1Oc1ccc(cc1)C[C@H]1c3c(cc4c(c3Oc3cc5c(cc3OC)CCN(C)[C@@H]5C2)OCO4)CCN1C	-38.2	-24.9%	nt	14.1µM*	-16.0%	nt
COc1ccc(/C=C(\NC(=O)c2ccccc2)C(=O)NNC(=O)CCN2CCOCC2)cc1	?	nt	nt	11.6%	nt	nt
Cc1cccc(CSc2nc3c(sc4ccccc43)c(=O)n2CCC(=O)NC(C)C)c1	-60.8*	-3.4%	13.1%[46.1 µM]	nt	-11.6%	21.9%[46.1 µM]
Cc1ccc(Cl)cc1N1CCN(C2CCCCC2NS(=O)(=O)c2ccccc2)CC1 (stereo not given)	nt	nt	nt	17.9%	nt	nt
C=C1C(=O)[C@@]23[C@H](O)C[C@@H]4C(C)(C)CC[C@H](O)[C@]4(C)[C@@H]2C[C@H](O)[C@@H]1[C@H]3O	-76.2*	4.47µM*	20.6µM*	2.2%	?	?
O=[N+]([O-])c1ccc(C(c2sc3nc(-c4ccco4)nn3c2O)N2CCN(c3cccc(Cl)c3)CC2)cc1 (stereo not given)	3.2	-16.1%	nt	nt	-4.2%	17.7%[46.1 µM]
CCCCCn1c(=O)[nH]c2cc(C(=O)NCCN3CCC(C)CC3)ccc2c1=O	nt	-4.5%	0.4%[46.1 µM]	?	-10.0%	?
CCOC(=O)Nc1cccc2ccccc12	?	-17.7%	7.5%	2.4%	-12.4%	-10.9%
CNC(=S)NCc1ccc2[nH]c3c(c2c1)CCCC3	-67.4*	nt	nt	-5.6%	nt	nt
O=C(Nc1nc(-c2ccccc2Cl)cs1)c1cccnc1	-12.0	nt	-15.1%	31.6µM*	nt	4.4%
COc1ccc(/C=N/Nc2nc(-c3cccnc3)nc3ccccc23)cc1OC	-11.5	4.0%	?	-22.6%	-12.8%	-23.9%[46.1 µM]
CC(=O)c1c(C(C)=O)c(C)n(-c2cccc([N+](=O)[O-])c2)c1C	-15.4	-25.6%	32.0%	-7.9%	i	19.8%
O=C(C1CCC(CNS(=O)(=O)c2cccs2)CC1)N1CCN(c2ccc(Cl)cc2)CC1 (stereo not given)	-93.0*	?	nt	3.55µM*	?	?
C/C(=N/NC(=O)c1ccoc1C)c1cccc(NC(=O)C(F)(F)F)c1	13.0	-11.2%	?	-6.0%	i	?
Cc1cc(C(=O)COC(=O)c2ccccc2O)c(C)n1CC1CCCO1 (stereo not given)	-72.8*	nt	nt	11.2µM*	nt	nt
CCc1ccc(C(=O)c2cncc(Br)c2)cc1	-69.1*	-13.4%	?	8.7%	-12.0%	4.9%
O=S(=O)(c1ccccc1)N1N=C(c2ccccc2)CC1c1ccccc1 (stereo not given)	-73.7*	-15.2%	?	-27.2%	-13.3%	0.4%
COCCn1c(C)cc(C(=O)COc2ccc(C)nc2[N+](=O)[O-])c1C	-93.9*	nt	nt	-18.3%	nt	nt
